Results filed as inconclusive are left out. Calls of active or inactive are those of the source. Unless noted, calls follow the shape of the dose curve; as a rule, active = well fitted curve in either direction with a large enough effect (not every such curve was filed as active); inconclusive = small, poorly fitted or top-dose-only effect, or another doubt; inactive = flat fitted curve, though single readings scatter.
Key:
[1] = target: Lysosomal acid glucosylceramidase (Homo sapiens) (UniProt P04062); assay: Glucocerebrosidase-p2 (AID 348; in the data active = potency below about 10 µM; also: potency is read from the fitted curve at half-maximal effect); settings: purified GBA, blue fluorogenic substrate, 40 min
Chain of Lysosomal acid glucosylceramidase (Homo sapiens) (P04062 whole entry, looked up): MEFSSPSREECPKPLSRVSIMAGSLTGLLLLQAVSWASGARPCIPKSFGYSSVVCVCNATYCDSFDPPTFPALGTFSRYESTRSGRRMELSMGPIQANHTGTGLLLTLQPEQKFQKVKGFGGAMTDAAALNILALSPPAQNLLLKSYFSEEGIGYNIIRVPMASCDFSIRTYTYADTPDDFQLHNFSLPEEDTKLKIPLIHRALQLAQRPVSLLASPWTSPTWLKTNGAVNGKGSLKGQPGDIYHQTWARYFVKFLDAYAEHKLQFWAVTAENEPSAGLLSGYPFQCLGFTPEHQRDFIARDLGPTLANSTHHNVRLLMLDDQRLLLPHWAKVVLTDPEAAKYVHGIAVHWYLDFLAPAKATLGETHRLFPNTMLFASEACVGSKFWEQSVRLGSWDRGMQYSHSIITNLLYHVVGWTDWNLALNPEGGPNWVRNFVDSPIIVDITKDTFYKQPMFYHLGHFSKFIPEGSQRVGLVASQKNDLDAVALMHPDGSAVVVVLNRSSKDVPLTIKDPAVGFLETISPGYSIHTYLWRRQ
In short: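 Compounds titrated from 0.6 nM upwards against 0.2 nM enzyme in pH 5.9 citric acid/KH2PO4, taurocholate, tween-20; blue fluorogenic substrate 80 uM, 40 min room temperature, stopped and read Ex 365/Em 440 for AC50.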

[2] = AP1 Signaling Pathway (AID 357); settings: ME-180 AP-1-bla reporter, EGF-induced, beta-lactamase ratio, 5 h; at 7.69 µM (top of the series) unless noted;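 also: ME-180 reporter cells stimulated with EGF at its EC50 level; % is scaled to controls: 0 for no effect and ±100 for the full control effect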
In short: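 AP-1-bla ME-180 cells, Opti-MEM + 0.5% dialyzed FBS, plated overnight 37 °C. Cpd titration + EC50 EGF, 5 h 37 °C. CCF4 2.5 h RT; ex 405, em 460/530 ratio → %activity, AC50.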

[3] = target: Cytochrome P450 1A2 (Homo sapiens) (UniProt P05177); assay: p450-cyp1a2 (AID 410; calls by dose curve; also: potency is read from the fitted curve at half-maximal effect;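 as to activity change, negative = inhibition: -100% = full effect of reference inhibitor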); settings: recombinant CYP1A2, luciferin-ME demethylation, luminescence; series mostly up to 11.4 µM
Chain of Cytochrome P450 1A2 (Homo sapiens) (P05177 whole entry, looked up): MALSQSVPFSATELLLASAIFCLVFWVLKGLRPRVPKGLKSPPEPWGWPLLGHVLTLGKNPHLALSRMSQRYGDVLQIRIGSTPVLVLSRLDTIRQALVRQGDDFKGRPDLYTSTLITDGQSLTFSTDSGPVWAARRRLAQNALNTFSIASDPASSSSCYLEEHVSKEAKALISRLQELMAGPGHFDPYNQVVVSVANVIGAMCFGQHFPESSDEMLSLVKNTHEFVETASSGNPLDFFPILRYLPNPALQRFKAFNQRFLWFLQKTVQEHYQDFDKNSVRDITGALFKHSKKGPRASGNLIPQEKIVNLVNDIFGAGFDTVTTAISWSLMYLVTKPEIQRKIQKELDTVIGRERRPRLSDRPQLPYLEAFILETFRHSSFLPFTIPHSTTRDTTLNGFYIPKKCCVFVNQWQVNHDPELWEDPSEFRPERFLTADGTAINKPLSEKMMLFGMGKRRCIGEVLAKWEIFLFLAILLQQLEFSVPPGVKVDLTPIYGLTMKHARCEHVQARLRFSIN
In short: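 Inhibition was calculated relative to 57 uM furafylline (full inhibition). The reaction used human CYP1A2 at 20nM with Luciferin-ME at its Km, 100uM, driven by an NADPH-regenerating system for 60 min at room temperature.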

[4] = Stat Signaling Pathway (AID 446); settings: ME-180 SIE beta-lactamase reporter, IL-6 stimulated, 5 h; at 7.69 µM (top of the series) unless noted;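 also: ME-180 cervical cancer cells given 40 pM IL-6 alongside compound; SIE-controlled beta-lactamase reporter measured as 460/530 nm FRET emission ratio; % is scaled to controls: 0 for no effect and ±100 for the full control effect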
In short: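 Reporter line: ME-180 cervical carcinoma, SIE-beta-lactamase. Treatment: compound with 40 pM IL-6, 5 hrs, 37 C, in low-serum OPTI-MEM with 10 mM HEPES pH 7.3. Detection: 460/530 nm fluorescence.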

[5] = target: Glucocorticoid receptor (Homo sapiens) (UniProt P04150); assay: GR-GFP Redistribution (AID 450;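 active = compounds whose dose series gives a full or clear partial fitted curve of increased nuclear translocation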; also: potency is read from the fitted curve at half-maximal effect); settings: U2OS GR-GFP nuclear translocation, laser cytometry, 2 h
Chain of Glucocorticoid receptor (Homo sapiens) (P04150 whole entry, looked up, the tested form may be a part): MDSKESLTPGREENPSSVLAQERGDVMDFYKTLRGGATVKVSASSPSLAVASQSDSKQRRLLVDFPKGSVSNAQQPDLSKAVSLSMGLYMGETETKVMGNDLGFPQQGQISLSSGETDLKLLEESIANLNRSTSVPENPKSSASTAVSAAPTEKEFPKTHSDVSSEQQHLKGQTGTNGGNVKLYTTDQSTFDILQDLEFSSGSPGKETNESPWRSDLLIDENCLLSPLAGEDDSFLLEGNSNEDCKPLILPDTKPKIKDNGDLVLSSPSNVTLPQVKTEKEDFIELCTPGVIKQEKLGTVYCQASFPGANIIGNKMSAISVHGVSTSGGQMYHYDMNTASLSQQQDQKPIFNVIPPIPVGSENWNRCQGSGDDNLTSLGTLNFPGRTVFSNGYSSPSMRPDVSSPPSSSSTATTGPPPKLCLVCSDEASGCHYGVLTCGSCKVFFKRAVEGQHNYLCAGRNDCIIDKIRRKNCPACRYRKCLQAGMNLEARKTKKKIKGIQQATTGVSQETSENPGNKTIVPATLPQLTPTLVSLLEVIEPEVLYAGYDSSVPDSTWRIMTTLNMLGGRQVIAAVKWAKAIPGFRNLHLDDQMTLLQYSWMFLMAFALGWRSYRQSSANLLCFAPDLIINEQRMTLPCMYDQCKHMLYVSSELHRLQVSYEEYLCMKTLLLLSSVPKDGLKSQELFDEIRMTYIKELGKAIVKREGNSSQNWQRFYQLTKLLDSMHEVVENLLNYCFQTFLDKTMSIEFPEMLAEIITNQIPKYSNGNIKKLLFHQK

[6] = target: Glucocorticoid receptor (Homo sapiens) (UniProt P04150); assay: GR-EFC Redistribution (AID 451; calls by dose curve; also: potency is read from the fitted curve at half-maximal effect); settings: CHO-K1 GR-EFC translocation, beta-gal luminescence, 2 h
In short: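 Translocation of GR-ED fusion to nuclear EA restores b-gal, read by luminescence after 1 h room-temperature detection. Engineered CHO-K1 biosensor cells, 1,000/well, exposed 2 h at 37 C to titrations up to 46 uM final.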

[7] = target: 3',5'-cyclic-AMP phosphodiesterase 4B (Homo sapiens) (UniProt Q07343); assay: qHTS Assay for Inhibitors of PDE-IV (AID 607; active = well fitted activation curve with a large enough effect in the main read-out, with a control signal flat, not every such curve was filed as active; also: % of control where 0% means no effect); settings: HEK293 ACTOne CNG channel cells, membrane potential fluorescence; series mostly up to 22.9 µM
Chain of 3',5'-cyclic-AMP phosphodiesterase 4B (Homo sapiens) (Q07343 whole entry, looked up): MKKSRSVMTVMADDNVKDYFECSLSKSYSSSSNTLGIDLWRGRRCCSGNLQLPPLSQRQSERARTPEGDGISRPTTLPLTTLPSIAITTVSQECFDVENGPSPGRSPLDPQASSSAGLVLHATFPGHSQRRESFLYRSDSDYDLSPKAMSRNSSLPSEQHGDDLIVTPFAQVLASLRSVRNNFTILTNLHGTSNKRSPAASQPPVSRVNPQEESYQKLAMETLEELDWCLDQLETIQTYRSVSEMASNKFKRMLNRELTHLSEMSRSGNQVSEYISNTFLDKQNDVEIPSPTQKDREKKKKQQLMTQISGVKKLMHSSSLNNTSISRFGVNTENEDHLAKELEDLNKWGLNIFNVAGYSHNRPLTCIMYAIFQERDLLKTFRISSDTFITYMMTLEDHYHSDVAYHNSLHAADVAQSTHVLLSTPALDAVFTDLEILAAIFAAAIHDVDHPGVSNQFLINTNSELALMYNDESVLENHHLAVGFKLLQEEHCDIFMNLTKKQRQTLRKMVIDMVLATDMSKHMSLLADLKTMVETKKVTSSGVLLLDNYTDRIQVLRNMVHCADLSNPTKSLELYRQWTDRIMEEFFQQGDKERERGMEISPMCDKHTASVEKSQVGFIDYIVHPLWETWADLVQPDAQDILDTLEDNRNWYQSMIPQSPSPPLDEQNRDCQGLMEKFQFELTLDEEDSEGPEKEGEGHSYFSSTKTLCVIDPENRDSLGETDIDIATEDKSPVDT
In short: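 Cell-based read-out of cAMP via a modified cyclic nucleotide-gated channel and membrane potential dye (535/590 nm) in HEK293 cells expressing PDE4 endogenously. Compounds tested up to 22.9 uM final; 100 uM RO 20-1724 reference.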

[8] = target: Cytochrome P450 3A4 (Homo sapiens) (UniProt P08684); assay: qHTS Assay for Inhibitors and Substrates of Cytochrome P450 3A4 (AID 884; active = well fitted curve in the direction sought with a large enough effect; an effect the other way counts as inactive or inconclusive; also: potency is read from the fitted curve at half-maximal effect; nearly all actives have a fitted effect of over 50% in size); settings: recombinant CYP3A4, Luciferin-PPXE luminescence; series mostly up to 57.1 µM
Chain of Cytochrome P450 3A4 (Homo sapiens) (P08684 whole entry, looked up): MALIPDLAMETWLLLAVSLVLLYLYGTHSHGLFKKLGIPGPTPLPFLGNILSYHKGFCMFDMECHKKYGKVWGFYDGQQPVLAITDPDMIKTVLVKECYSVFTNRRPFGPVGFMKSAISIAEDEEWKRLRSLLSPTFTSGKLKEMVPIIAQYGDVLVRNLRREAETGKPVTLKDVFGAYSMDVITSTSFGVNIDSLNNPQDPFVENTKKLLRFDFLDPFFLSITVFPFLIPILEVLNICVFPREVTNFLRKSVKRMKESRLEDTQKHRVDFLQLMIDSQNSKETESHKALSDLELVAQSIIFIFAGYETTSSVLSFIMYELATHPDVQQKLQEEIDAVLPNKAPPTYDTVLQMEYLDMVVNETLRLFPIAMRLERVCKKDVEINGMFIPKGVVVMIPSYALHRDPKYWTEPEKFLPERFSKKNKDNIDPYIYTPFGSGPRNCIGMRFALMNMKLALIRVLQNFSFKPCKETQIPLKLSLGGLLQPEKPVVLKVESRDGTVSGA
In short: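 20 nM human CYP3A4 with 25 uM Luciferin-PPXE (at KM) in 200 mM KPO4, preincubated 10 min with compound; NADPH regeneration started a 60 min RT reaction. Luciferin detected by luminescence, normalized to 57 uM ketoconazole as full inhibition.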

[9] = target: Cytochrome P450 3A4 (Homo sapiens) (UniProt P08684); assay: qHTS Assay for Activators of Cytochrome P450 3A4 (AID 885; active = well fitted curve in the direction sought with a large enough effect; an effect the other way counts as inactive or inconclusive; also: nearly all actives have a fitted effect of over 65% in size); settings: recombinant CYP3A4, Luciferin-PPXE luminescence, 60 min; series mostly up to 57.1 µM
In short: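 Signal was normalized against complete inhibition by 57 uM ketoconazole. The reaction used 20nM CYP3A4 with 25uM Luciferin-PPXE, 10-min compound preincubation and a 60-min NADPH-supported step at RT.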

[10] = target: Cytochrome P450 2C19 (Homo sapiens) (UniProt P33261); assay: qHTS Assay for Inhibitors and Substrates of Cytochrome P450 2C19 (AID 899; active = well fitted curve in the direction sought with a large enough effect; an effect the other way counts as inactive or inconclusive; also: potency is read from the fitted curve at half-maximal effect; nearly all actives have a fitted effect of over 60% in size); settings: recombinant CYP2C19, luciferin-H EGE luminescence; series mostly up to 11.4 µM
Chain of Cytochrome P450 2C19 (Homo sapiens) (P33261 whole entry, looked up): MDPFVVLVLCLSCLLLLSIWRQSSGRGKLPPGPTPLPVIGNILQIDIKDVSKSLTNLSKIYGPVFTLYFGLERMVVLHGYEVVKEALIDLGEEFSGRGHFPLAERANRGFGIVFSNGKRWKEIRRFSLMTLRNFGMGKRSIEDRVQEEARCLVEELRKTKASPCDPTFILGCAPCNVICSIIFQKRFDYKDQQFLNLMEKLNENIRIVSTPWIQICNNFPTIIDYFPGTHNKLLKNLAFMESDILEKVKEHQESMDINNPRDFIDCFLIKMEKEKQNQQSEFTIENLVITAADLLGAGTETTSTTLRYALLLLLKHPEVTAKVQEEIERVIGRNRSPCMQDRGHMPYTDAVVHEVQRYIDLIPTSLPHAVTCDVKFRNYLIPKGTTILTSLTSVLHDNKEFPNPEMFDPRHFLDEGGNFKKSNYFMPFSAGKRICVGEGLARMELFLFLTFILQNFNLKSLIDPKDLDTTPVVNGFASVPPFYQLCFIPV
In short: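 Reactions contain 5nM enzyme, 10uM Luciferin-H EGE (KM) and 50mM KPO4; compound preincubates 10 min at 37C, NADPH regeneration starts turnover for 60 min. Luminescence after detection reagent gives activity.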

[11] = target: Mitogen-activated protein kinase 10 (Mus musculus) (UniProt Q61831); assay: JNK3 AlphaScreen Assay (AID 530); settings: JNK3 lysate, c-Jun phosphorylation; series mostly up to 57.1 µM;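 also: kinase came from lysate of stimulated human HepG2 cells; signal reports phosphorylation of biotinylated GST-cJun 1-79 at Ser73 with 10 µM ATP; % is scaled to controls: 0 for no effect and ±100 for the full control effect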
In short: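 Room-temperature AlphaScreen kinase assay; pre-activated HepG2 lysate as JNK3 source, biotin-GST-cJun(1-79) substrate, 10 uM ATP, compound 15 min preincubation.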

[12] = NFAT Signaling Pathway (AID 444); settings: Jurkat NFAT-bla M1, carbachol, beta-lactamase ratio, 5 h; at 7.69 µM (top of the series) unless noted;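 also: carbachol stimulus at about its EC50 of 1 µM final; % is scaled to controls: 0 for no effect and ±100 for the full control effect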
In short: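 Read-out: CCF4 FRET ratio (460 nm/530 nm) after 1 h RT dye loading, used for %activity and AC50 from titration series. Cells: Jurkat NFAT-β-lactamase/M1 line, treated with compound plus 1 uM carbachol for 5 h, 37 °C.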

[13] = target: Cytochrome P450 2C9 (Homo sapiens) (UniProt P11712); assay: qHTS Assay for Inhibitors and Substrates of Cytochrome P450 2C9 (AID 883; active = well fitted curve in the direction sought with a large enough effect; an effect the other way counts as inactive or inconclusive; also: potency is read from the fitted curve at half-maximal effect; nearly all actives have a fitted effect of over 60% in size); settings: recombinant CYP2C9, luciferin-H luminescence, 60 min; series mostly up to 57.1 µM
Chain of Cytochrome P450 2C9 (Homo sapiens) (P11712 whole entry, looked up): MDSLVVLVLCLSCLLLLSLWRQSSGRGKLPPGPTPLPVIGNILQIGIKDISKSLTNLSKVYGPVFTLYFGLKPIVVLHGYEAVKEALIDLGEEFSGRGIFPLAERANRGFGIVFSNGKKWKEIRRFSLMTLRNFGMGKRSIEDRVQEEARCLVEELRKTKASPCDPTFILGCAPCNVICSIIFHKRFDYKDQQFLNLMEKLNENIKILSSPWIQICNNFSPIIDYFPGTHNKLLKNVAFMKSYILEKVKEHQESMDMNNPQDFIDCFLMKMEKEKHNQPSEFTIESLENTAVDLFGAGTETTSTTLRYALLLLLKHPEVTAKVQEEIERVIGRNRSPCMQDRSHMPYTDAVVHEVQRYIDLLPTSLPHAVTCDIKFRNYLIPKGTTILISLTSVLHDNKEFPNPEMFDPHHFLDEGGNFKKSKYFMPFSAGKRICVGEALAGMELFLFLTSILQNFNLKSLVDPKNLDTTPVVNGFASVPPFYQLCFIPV
In short: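 Turnover of Luciferin-H (100uM, KM) by 10nM human CYP2C9 was measured over 60 min at 37C with NADPH regeneration; inhibitors and some substrates reduce luminescence. Data normalized to sulphaphenazole 57uM.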

[14] = target: Cytochrome P450 2D6 (Homo sapiens) (UniProt P10635); assay: qHTS Assay for Inhibitors and Substrates of Cytochrome P450 2D6 (AID 891; active = well fitted curve in the direction sought with a large enough effect; an effect the other way counts as inactive or inconclusive; also: nearly all actives have a fitted effect of over 60% in size; also: potency is read from the fitted curve at half-maximal effect); settings: recombinant CYP2D6, luciferin-ME EGE luminescence; series mostly up to 11.4 µM
Chain of Cytochrome P450 2D6 (Homo sapiens) (P10635 whole entry, looked up): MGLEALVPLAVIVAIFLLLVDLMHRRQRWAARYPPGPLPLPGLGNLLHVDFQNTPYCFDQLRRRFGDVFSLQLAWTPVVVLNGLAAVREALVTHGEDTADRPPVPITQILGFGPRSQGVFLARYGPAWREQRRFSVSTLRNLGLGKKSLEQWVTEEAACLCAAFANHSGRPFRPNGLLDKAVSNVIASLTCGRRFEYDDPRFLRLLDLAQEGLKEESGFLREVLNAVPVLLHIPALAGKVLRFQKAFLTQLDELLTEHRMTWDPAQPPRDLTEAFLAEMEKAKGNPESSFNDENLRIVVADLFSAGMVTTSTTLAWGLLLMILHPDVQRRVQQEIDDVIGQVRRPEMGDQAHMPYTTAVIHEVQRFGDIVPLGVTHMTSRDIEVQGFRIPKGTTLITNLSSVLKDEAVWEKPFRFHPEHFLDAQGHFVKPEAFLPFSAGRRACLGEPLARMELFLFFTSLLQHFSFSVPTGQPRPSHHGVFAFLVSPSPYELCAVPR
In short: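 Human CYP2D6 (5 nM) with 30 uM Luciferin-ME EGE (at Km) in 100 mM KPO4, compound preincubated 10 min, then NADPH regeneration system for 60 min at room temperature. Luciferin read by luminescence; normalized to 1.43 uM quinidine.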

CC(C)=C[C@H]1[C@@H](C(=O)OCc2cc3c(cc2Cl)OCO3)C1(C)C
active: Potency [3] 0.794 µM | Potency [8] 0.316 µM | Potency [10] 1.58 µM
inactive: Potency [1] > 11.4 µM | activity change, negative = inhibition [2] -2.25% | activity, negative = inhibition [4] 0.513% | Potency [5] > 46 µM | Potency [6] > 9.22 µM | outcome [7] | activity change, positive = activation [9] -75% [at 11.4 µM]

FC(F)(F)c1nc2ccc(SSc3ccc4nc(C(F)(F)F)[nH]c4c3)cc2[nH]1
inactive: Potency [1] > 11.4 µM | activity change, negative = inhibition [2] -1.24% | activity, negative = inhibition [4] -6.22% | Potency [6] > 9.22 µM | activity change, negative = inhibition [11] 12.4% [at 11.4 µM] | outcome [7]
active: Potency [3] 0.501 µM | Potency [10] 5.01 µM

NC1(P(=O)(O)O)CCCCC1
inactive: Potency [1] > 11.4 µM | activity change, negative = inhibition [2] 11.8% | activity change, negative = inhibition [12] -8.61% | activity, negative = inhibition [4] 4.3% | Potency [5] > 46 µM | Potency [6] > 9.22 µM | activity change, negative = inhibition [11] 5.68% [at 11.4 µM] | outcome [7]

CC1=NN(c2ccccc2)C(=O)[C@@H]1N=Nc1ccc([As](=O)(O)O)c(O)c1
inactive: Potency [1] > 11.4 µM | activity change, negative = inhibition [2] 6.32% | activity change, negative = inhibition [12] 12.3% | activity, negative = inhibition [4] -13.3% | Potency [5] > 46 µM | Potency [6] > 9.22 µM | activity change, negative = inhibition [11] -2.32% [at 11.4 µM] | outcome [7] | Potency [14]
active: Potency [13] 3.16 µM

CCOC(=O)c1ccc2[nH]c(-c3ccc(S(=O)(=O)F)cc3)cc(=O)c2c1
inactive: Potency [1] > 11.4 µM | activity change, negative = inhibition [2] -7.65% | activity change, negative = inhibition [12] 25.8% | activity, negative = inhibition [4] -0.749% | Potency [5] > 46 µM | Potency [6] > 9.22 µM | activity change, negative = inhibition [11] 3.3% [at 11.4 µM] | outcome [7]

CC[C@@](O)(C(=O)O)c1cc2n(c(=O)c1CO)Cc1cc3ccccc3nc1-2
inactive: Potency [1] > 11.4 µM | activity change, negative = inhibition [2] 0.967% | activity change, negative = inhibition [12] -9.59% | activity, negative = inhibition [4] -0.155% | Potency [5] > 46 µM | Potency [6] > 9.22 µM | activity change, negative = inhibition [11] 3.55% [at 11.4 µM]

CSc1ccc2c(c1)c(CCN)c(C)n2Cc1ccccc1Cl
inactive: Potency [1] > 11.4 µM | activity change, negative = inhibition [2] 16.6% | activity change, negative = inhibition [12] 17.6% | activity, negative = inhibition [4] -2.31% | Potency [5] > 46 µM | Potency [6] > 9.22 µM | activity change, negative = inhibition [11] -5.61% [at 11.4 µM] | outcome [7]

O=C(O)[C@H]1[O][Sb][O][C@@H](C(=O)O)C1O (some centres undefined)
inactive: Potency [1] > 11.4 µM | activity change, negative = inhibition [2] 1.25% | activity change, negative = inhibition [12] 8.28% | activity, negative = inhibition [4] 6.32% | Potency [5] > 46 µM | Potency [6] > 9.22 µM | activity change, negative = inhibition [11] -2.33% [at 11.4 µM] | outcome [7]

O=C(O)CNC(=O)c1ccc([As](=O)(O)O)cc1
inactive: Potency [1] > 11.4 µM | activity change, negative = inhibition [2] 9.68% | activity change, negative = inhibition [12] 7.56% | activity, negative = inhibition [4] 12.9% | Potency [5] > 46 µM | Potency [6] > 9.22 µM | activity change, negative = inhibition [11] 36.2% [at 11.4 µM]

C[C@]1(O)CC[C@H]2[C@@H]3[C@@H](O)CC4=CC(=O)CC[C@@]4(C)[C@H]3CC[C@]21C
inactive: Potency [1] > 11.4 µM | activity change, negative = inhibition [2] 1.55% | activity change, negative = inhibition [3] 1.4% [at 2.29 µM] | activity, negative = inhibition [4] -1.92% | Potency [6] > 9.22 µM | activity change, negative = inhibition [11] -3.1% [at 11.4 µM] | outcome [7]

O=S(=O)(Nc1nccs1)c1ccc([As](=O)(O)O)cc1
inactive: Potency [1] > 11.4 µM | activity change, negative = inhibition [2] 4.77% | activity change, negative = inhibition [12] 8.49% | activity, negative = inhibition [4] 10.3% | Potency [5] > 46 µM | Potency [6] > 9.22 µM | activity change, negative = inhibition [11] 2.72% [at 11.4 µM] | outcome [7]

O=C(O)C(Oc1nc(=S)[nH]c(=S)[nH]1)(c1ccc(Cl)cc1)c1ccc(Cl)cc1
inactive: Potency [1] > 11.4 µM | activity change, negative = inhibition [2] 17% | activity change, negative = inhibition [12] 0.65% | activity, negative = inhibition [4] 3.94% | Potency [5] > 46 µM | Potency [6] > 9.22 µM | activity change, negative = inhibition [11] 5.45% [at 11.4 µM] | outcome [7]

CCNC(C)(C)[C@@H](SS)c1ccc(Br)cc1
inactive: Potency [1] > 11.4 µM | activity change, negative = inhibition [2] 5.96% | activity change, negative = inhibition [12] 11.8% | activity, negative = inhibition [4] -1.19% | Potency [5] > 46 µM | Potency [6] > 9.22 µM | activity change, negative = inhibition [11] -0.59% [at 11.4 µM] | outcome [7]
active: Potency [14] 2 µM

CS(=N)(=O)CC[C@H](N)P(=O)(O)O (some centres undefined)
inactive: Potency [1] > 11.4 µM | activity change, negative = inhibition [2] -0.909% | activity change, negative = inhibition [12] -0.082% | activity, negative = inhibition [4] 2.22% | Potency [5] > 46 µM | Potency [6] > 9.22 µM | activity change, negative = inhibition [11] -2.65% [at 11.4 µM] | outcome [7]
